In PubChem BioAssay (Tox21):
Results filed as inconclusive are left out. Activity calls are given as the source filed them. Unless noted, the call rests on the fitted dose curve.

What was measured:
[1] = Nuclear factor erythroid 2-related factor 2/antioxidant responsive element (Nrf2/ARE) small molecule agonists: qHTS cell viability counter screen in human keratinocytes (AID 1919968; active means well fitted curve in the direction sought with a large enough effect in the repeat runs; an effect the other way counts as inactive or inconclusive; further: nearly all actives have a fitted effect of over 55% in size; further: potency means the concentration at half of the fitted maximal effect)
Method in brief: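 Seed 1,500 KeratinoSens cells per well, then incubate 5 h at 37 C/5% CO2. Add compounds in DMSO and incubate 23 h. Add CellTiter-Fluor, wait 1 h and read fluorescence.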

[2] = Nuclear factor erythroid 2-related factor 2/antioxidant responsive element (Nrf2/ARE) small molecule agonists: luciferase reporter gene qHTS assay in human keratinocytes (AID 1919969); further: nearly all actives have a fitted effect of over 35% in size; further: potency means the concentration at half of the fitted maximal effect
[3] = biological target: KiSS-1 receptor (Homo sapiens) (UniProt Q969F8); assay: Human kisspeptin (KISS1R) small molecule agonists, calcium flux assay in KISS1R-HEK293 cells (AID 1920064; active means well fitted curve in the direction sought with a large enough effect in the repeat runs; an effect the other way counts as inactive or inconclusive)
Method in brief: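 Cells plated and incubated 18 h; dye added, 1 h at 37 C; compounds in DMSO pinned in; signal read at 480/540 nm every second for 3 min. Each compound tested at 15 concentrations in triplicate.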

[4] = G protein-coupled receptor (GPCR) small molecule agonists, calcium flux assay: HEK293 wild type cell line counter screen (AID 1920065)
Method in brief: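 Counter-screen of the Tox21 10K library for non-specific calcium release: dye-loaded cells received compounds in DMSO and were monitored by kinetic fluorescence (480/540 nm, 3 min). Fifteen concentrations, run in triplicate.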

[5] = p53 small molecule agonists, cell-based qHTS assay with rat liver microsomes (AID 1963578)
Method in brief: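 Each plate received p53RE-bla cells, then compound, then rat liver microsomes and NADPH (both 0.5 mg/mL final). Plates were held 16 h at 37 C, and beta-lactamase activity was detected with LiveBLAzer over 2 h.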

[6] = p53 small molecule agonists, cell-based qHTS assay with human liver microsomes: qHTS cell viability counter screen (AID 1963579); further: nearly all actives have a fitted effect of over 45% in size; further: potency means the concentration at half of the fitted maximal effect
Method in brief: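 Tox21 library compounds, delivered from DMSO stocks, were tested on p53RE-bla cells together with 0.5 mg/mL human liver microsomes and 0.5 mg/mL NADPH (final) over 16 h at 37 C; CellTiter-Glo luminescence served as the cytotoxicity measure.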

[7] = p53 small molecule agonists, cell-based qHTS assay with rat liver microsomes: qHTS cell viability counter screen (AID 1963580); further: nearly all actives have a fitted effect of over 45% in size; further: potency means the concentration at half of the fitted maximal effect
Method in brief: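 p53RE-bla HCT-116 cells (4,000/well) rested 5 h at 37 C, then given Tox21 compounds in DMSO with rat liver microsomes (0.5 mg/mL final) plus NADPH (0.5 mg/mL final) for 16 h at 37 C. Viability read by CellTiter-Glo luminescence after 30 min at room temperature.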

[8] = p53 small molecule agonists, cell-based qHTS assay: qHTS cell viability counter screen (AID 1963581); further: nearly all actives have a fitted effect of over 45% in size; further: potency means the concentration at half of the fitted maximal effect
Method in brief: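 Cells: HCT-116 with p53 response element-driven beta-lactamase. Treatment: 16 h, 37 C, compounds in DMSO. Read: CellTiter-Glo luminescence after 30 min RT.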

[9] = biological target: 5-hydroxytryptamine receptor 2A (Homo sapiens) (UniProt P28223); assay: 5-hydroxytryptamine receptor 2A (HTR2A) small molecule antagonists, cell-based qHTS assay (AID 1963586); further: nearly all actives have a fitted effect of over 45% in size
Method in brief: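 Antagonist-mode intracellular calcium assay: DOI (4 nM) added after 5 min compound pre-incubation at room temperature to dye-loaded HTR2A-CHO cells. Fluorescence followed for 3 min, sampled every second.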

[10] = biological target: 5-hydroxytryptamine receptor 2A (Homo sapiens) (UniProt P28223); assay: 5-hydroxytryptamine receptor 2A (HTR2A) small molecule agonists, cell-based qHTS assay (AID 1963587); further: nearly all actives have a fitted effect of over 30% in size; further: potency means the concentration at half of the fitted maximal effect
Method in brief: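 HTR2A-CHO cells, plated 18 h at 37 C/5% CO2, dye-loaded 1 h at 37 C; compounds in DMSO added by pin tool (agonist mode). Intracellular calcium flux read as kinetic fluorescence on FDSS over 2 min at 1 s intervals.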

[11] = biological target: Muscarinic acetylcholine receptor M1 (Homo sapiens) (UniProt P11229); assay: Cholinergic receptor muscarinic 1 (CHRM1) small molecule antagonists, cell-based qHTS assay (AID 1963588); further: nearly all actives have a fitted effect of over 40% in size
Method in brief: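 CHRM1-CHO calcium-flux assay, antagonist mode. Cells were seeded 18 h, dye-loaded 1 h at 37 C and given compound for 5 min at RT, then acetylcholine was added at 50nM. FDSS fluorescence was read 3 min; 15 concentrations, three runs.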

[12] = biological target: Muscarinic acetylcholine receptor M1 (Homo sapiens) (UniProt P11229); assay: Cholinergic receptor muscarinic 1 (CHRM1) small molecule agonists, cell-based qHTS assay (AID 1963589); further: nearly all actives have a fitted effect of over 35% in size
Method in brief: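 Agonist-mode qHTS in CHO cells stably carrying human muscarinic M1. Intracellular calcium is tracked by fluorescence every second after compound transfer; each compound runs at 15 concentrations in three independent runs.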

[13] = biological target: Beta-2 adrenergic receptor (Homo sapiens) (UniProt P07550); assay: Adrenergic beta2 receptor (ADRB2) small molecule antagonists, cell-based qHTS assay (AID 1963592); further: series mostly up to about 92 µM; nearly all actives have a fitted effect of over 50% in size
Method in brief: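 Cells (CHO, stable ADRB2 overexpression) incubated 18-20hr at 37C; compounds added from DMSO; agonist mix (1nM isoproterenol, 100uM IBMX, 25uM Ro-20-1724) added; 0.5hr RT; d2-cAMP and anti-cAMP-cryptate added; 1hr RT; 665/615 nm read.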

[14] = biological target: D(2) dopamine receptor (Homo sapiens) (UniProt P14416); assay: Dopamine D2 receptor (DRD2) small molecule agonists, cell-based qHTS assay (AID 1963594); further: nearly all actives have a fitted effect of over 35% in size
Method in brief: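 HEK293 cells stably expressing DRD2 were cultured 24 h at 37 C, then given Ro20-1724 (0.1 mM final) and compounds for 10 min at room temperature. NKH477 (200nM) was then added for 30 min. cAMP was read by HTRF.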

[15] = biological target: D(2) dopamine receptor (Homo sapiens) (UniProt P14416); assay: Dopamine D2 receptor (DRD2) small molecule antagonists, cell-based qHTS assay (AID 1963595; active means well fitted inhibition curve with a large enough effect in the signal ratio in the repeat runs, with a control signal flat; the % refers to the signal ratio)
Method in brief: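 Human DRD2 antagonist qHTS measuring cAMP by HTRF. The cells are exposed to compound for 10 min, then to NKH477 (200 nM) and quinpirole (12 nM) for 30 min at RT, with Ro20-1724 (0.1 mM) present throughout.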

[16] = p53 small molecule agonists, cell-based qHTS assay (AID 1963582; active means well fitted activation curve with a large enough effect in the signal ratio in the repeat runs, not every such curve was filed as active; the % refers to the signal ratio)
Method in brief: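 Quantitative HTS in p53RE-bla cells: after a 5 h settling period, compounds delivered in DMSO were left on cells for 16 h at 37 C, and reporter induction was measured as fluorescence following 2 h substrate loading.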

[17] = cAMP Responsive Elements (CRE) small molecule agonists, cell-based qHTS assay (AID 1963590)
Method in brief: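 Agonist mode qHTS in CRE-bla HEK 293T cells: compounds dosed from DMSO for 3 h at 37 C/5% CO2, followed by LiveBLAzer B/G FRET substrate for 2 h at room temperature.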

[18] = biological target: Beta-2 adrenergic receptor (Homo sapiens) (UniProt P07550); assay: Adrenergic beta2 receptor (ADRB2) small molecule agonists, cell-based qHTS assay (AID 1963593);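 further: CHO cells stably overexpressing human ADRB2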
Method in brief: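 CHO cells stably over-expressing ADRB2 were plated overnight at 37C, then dosed with compounds plus a stimulation mix containing 100uM IBMX and 25uM Ro-20-1724 for 0.5hr at room temperature. cAMP was measured by HTRF competition, 1hr.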

[19] = cAMP Responsive Elements (CRE) small molecule antagonists, cell-based qHTS assay (AID 1963591; active means well fitted inhibition curve with a large enough effect in the signal ratio in the repeat runs, not every such curve was filed as active; the % refers to the signal ratio)
Method in brief: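 Antagonist mode: test compounds are co-incubated with the adenylyl cyclase activator NKH477 (0.25 uM final) on CRE-bla HEK293T cells for 3 h at 37 °C, followed by LiveBLAzer substrate loading.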

[20] = p53 small molecule agonists, cell-based qHTS assay with human liver microsomes (AID 1963577);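 further: p53 response element beta-lactamase reporter cells with liver microsomes plus NADPH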
Method in brief: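 Metabolically competent format: test substances, human liver microsomes and NADPH (both 0.5 mg/mL final) incubated with p53RE-bla cells 16 h at 37 C. Beta-lactamase reporter signal then quantified by fluorescence.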

Measured: Potency

Muscarinic acetylcholine receptor M1 (Homo sapiens), sequence (P11229 whole entry, looked up): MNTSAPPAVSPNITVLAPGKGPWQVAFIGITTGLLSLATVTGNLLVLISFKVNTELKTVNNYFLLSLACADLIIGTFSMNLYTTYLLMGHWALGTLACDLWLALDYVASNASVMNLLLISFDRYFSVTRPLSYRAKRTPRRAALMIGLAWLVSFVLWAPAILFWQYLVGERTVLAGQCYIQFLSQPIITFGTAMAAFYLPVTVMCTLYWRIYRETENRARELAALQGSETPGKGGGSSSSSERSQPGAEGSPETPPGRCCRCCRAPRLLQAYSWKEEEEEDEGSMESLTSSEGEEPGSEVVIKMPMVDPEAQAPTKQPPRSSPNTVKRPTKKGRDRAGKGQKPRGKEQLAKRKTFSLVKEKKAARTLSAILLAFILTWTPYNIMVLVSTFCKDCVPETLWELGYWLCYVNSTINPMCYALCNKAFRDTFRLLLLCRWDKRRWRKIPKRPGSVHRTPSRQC
5-hydroxytryptamine receptor 2A (Homo sapiens), sequence (P28223 whole entry, looked up): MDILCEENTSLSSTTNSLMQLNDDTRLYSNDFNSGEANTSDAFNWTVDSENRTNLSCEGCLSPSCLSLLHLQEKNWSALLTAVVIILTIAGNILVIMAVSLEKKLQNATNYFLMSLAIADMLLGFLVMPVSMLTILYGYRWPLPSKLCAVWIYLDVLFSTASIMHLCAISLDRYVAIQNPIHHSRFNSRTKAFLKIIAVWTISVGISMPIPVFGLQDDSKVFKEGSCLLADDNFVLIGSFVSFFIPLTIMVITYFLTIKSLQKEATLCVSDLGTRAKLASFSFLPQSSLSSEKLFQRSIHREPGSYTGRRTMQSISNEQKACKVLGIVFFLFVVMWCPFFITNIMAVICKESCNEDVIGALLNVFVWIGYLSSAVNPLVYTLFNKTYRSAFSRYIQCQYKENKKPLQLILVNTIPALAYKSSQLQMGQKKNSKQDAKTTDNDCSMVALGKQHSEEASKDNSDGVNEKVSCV
D(2) dopamine receptor (Homo sapiens), sequence (P14416 whole entry, looked up): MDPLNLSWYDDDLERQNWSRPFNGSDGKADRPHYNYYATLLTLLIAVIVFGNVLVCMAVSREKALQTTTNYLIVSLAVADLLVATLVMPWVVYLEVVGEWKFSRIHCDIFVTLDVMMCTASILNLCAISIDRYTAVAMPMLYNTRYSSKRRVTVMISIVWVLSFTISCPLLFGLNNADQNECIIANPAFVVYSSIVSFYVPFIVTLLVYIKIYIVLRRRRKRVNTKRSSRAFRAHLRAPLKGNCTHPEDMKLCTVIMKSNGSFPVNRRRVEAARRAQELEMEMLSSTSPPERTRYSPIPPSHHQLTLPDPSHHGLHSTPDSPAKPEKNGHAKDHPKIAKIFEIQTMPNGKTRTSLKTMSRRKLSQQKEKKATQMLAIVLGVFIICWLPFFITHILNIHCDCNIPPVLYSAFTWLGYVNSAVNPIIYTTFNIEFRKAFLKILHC
KiSS-1 receptor (Homo sapiens), sequence (Q969F8 whole entry, looked up): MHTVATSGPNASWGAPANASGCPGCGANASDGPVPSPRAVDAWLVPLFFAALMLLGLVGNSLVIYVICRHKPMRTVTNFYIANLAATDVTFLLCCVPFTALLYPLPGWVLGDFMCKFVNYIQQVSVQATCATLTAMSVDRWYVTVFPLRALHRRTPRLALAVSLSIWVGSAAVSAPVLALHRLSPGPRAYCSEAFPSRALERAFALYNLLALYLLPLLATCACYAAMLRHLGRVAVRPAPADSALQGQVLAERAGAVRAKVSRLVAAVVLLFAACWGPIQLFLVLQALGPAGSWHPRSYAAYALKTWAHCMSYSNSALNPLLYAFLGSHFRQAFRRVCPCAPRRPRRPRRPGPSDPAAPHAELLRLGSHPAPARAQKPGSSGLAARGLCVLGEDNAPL
Beta-2 adrenergic receptor (Homo sapiens), sequence (P07550 whole entry, looked up): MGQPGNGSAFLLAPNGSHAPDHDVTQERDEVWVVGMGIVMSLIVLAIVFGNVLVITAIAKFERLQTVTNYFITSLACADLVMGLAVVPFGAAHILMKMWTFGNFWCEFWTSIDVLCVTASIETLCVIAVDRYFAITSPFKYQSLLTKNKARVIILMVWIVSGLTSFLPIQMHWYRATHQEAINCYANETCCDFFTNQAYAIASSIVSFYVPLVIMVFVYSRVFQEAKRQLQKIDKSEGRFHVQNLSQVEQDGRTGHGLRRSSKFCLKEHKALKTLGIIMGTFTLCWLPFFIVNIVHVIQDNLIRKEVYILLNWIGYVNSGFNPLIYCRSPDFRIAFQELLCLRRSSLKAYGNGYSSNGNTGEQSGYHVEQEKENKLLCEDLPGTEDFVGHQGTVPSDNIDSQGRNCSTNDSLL

NC(=O)n1c(O)c(C(=O)c2cccs2)c2cc(Cl)ccc21
active: [2] 26.6 µM
inactive: [1] | [3] | [4] | [5] | [6] | [7] | [8] | [9] | [10] | [11] | [12] | [13] | [14] | [15]

O=C(O)[C@H](O)c1ccccc1
inactive: [1] | [2] | [3] | [4] | [5] | [6] | [7] | [8] | [16] | [10] | [11] | [12] | [17] | [13] | [18] | [14] | [15]

Cc1nc2c([nH]1)c(=O)n(C)c(=O)n2Cc1ccco1
inactive: [1] | [2] | [3] | [4] | [6] | [7] | [8] | [9] | [10] | [11] | [12] | [19] | [13] | [15]

c1ccc2c(c1)CCCC2C1=NCCN1 (configuration not stated)
inactive: [1] | [2] | [3] | [4] | [6] | [7] | [8] | [9] | [10] | [11] | [12] | [17] | [19] | [14]

[Ca+2]
inactive: [1] | [2] | [3] | [4] | [6] | [7] | [8] | [9] | [10] | [11] | [12] | [17] | [19] | [13] | [18] | [14] | [15]

CCCCCCCCCCCCCCCCCC[N+](C)(C)C
active: [1] 61.3 µM | [6] 40.9 µM | [8] 16.3 µM | [10] 34.8 µM
inactive: [2] | [3] | [4] | [20] | [5] | [9] | [12] | [14] | [15]

C=C1CCC2CC1C2(C)C (configuration not stated)
inactive: [1] | [2] | [3] | [4] | [6] | [7] | [8] | [9] | [10] | [11] | [12] | [17] | [19] | [13] | [18] | [14] | [15]

CCCc1c(OCCCOc2ccc(OCC(=O)O)cc2)ccc(C(C)=O)c1O
inactive: [1] | [2] | [3] | [4] | [20] | [5] | [9] | [12] | [13] | [18] | [14] | [15]
active: [7] 40.8 µM | [10] 54.9 µM

Clc1cccc(C(c2ccc3nc[nH]c3c2)n2ccnc2)c1 (configuration not stated)
inactive: [1] | [2] | [3] | [4] | [6] | [7] | [8] | [9] | [10] | [11] | [12] | [17] | [19] | [13] | [14]

CCCCCCNC(=O)n1cc(F)c(=O)[nH]c1=O
inactive: [1] | [2] | [3] | [4] | [20] | [6] | [7] | [17] | [19] | [13] | [14]

CC(=O)/C(C)=C/C1C(C)=CCCC1(C)C (configuration not stated)
inactive: [1] | [2] | [3] | [4] | [5] | [7] | [8] | [16] | [9] | [10] | [17] | [19] | [13] | [14]

COc1ccc(COC=O)cc1
inactive: [1] | [2] | [3] | [4] | [6] | [7] | [8] | [9] | [10] | [11] | [12] | [17] | [19] | [13] | [14] | [15]
